# In the library only some 12% were active in any assay of this set; here they are far more common.
# BAZ2B inh: blocks human BAZ2B. Q9UIF8. AlphaScreen BAZ2B-H3K14Ac peptide displacement. Potency, µM (titrated, usually from 114 µM), for inactives: at the top dose activity change, negative = inhibition, usual class: inhibitors. 4.4% of 360,000 active; also: % is scaled to controls: 0 for no effect and ±100 for the full control effect; nearly all actives have a fitted effect of over 60% in size
#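 Compounds, titrated to a top concentration of 110 uM, were incubated 30 min at room temperature with preformed BAZ2B/acetyl-K14 H3 peptide complex (50 nM each). Proximity signal was measured by AlphaScreen after 20 min with beads.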
# G9a block: inhibitors of human histone lysine methyltransferase G9a; Q96KQ7; G9a H3K9 monomethylation, AlphaScreen, 2 h; Potency, µM (series often up to 102 µM), inactives show at the top dose activity, negative = inhibition, actives largely listed as inhibitors; 8.8% of 350,000 active; also: % is scaled to controls: 0 for no effect and ±100 for the full control effect; nearly all actives have a fitted effect of over 75% in size
#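 Methyltransferase reactions run at room temperature for 2 h (20 nM enzyme, 500 nM biotin-H3K9 peptide, 20 uM SAM) after a 15 min compound preincubation; product detected by AlphaScreen beads and anti-H3K9me1 antibody.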
# HP1b chromo inh: inhibitors of HP1-beta chromodomain binding to methylated histone tails; Potency, µM (top dose mostly 114 µM), for the others: at the top dose activity change, negative = inhibition, hits mostly inhibitors; AlphaScreen HP1-beta / biotin-H3K9me3 peptide binding; P83916; AID 540317; 0.56% of 390,000 active; also: nearly all actives have a fitted effect of over 70% in size
#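 Compound inhibition of the preformed complex between 50 nM HP1-beta and 50 nM biotinylated H3K9me3 peptide was read by AlphaScreen. Buffer was PBS pH 7.4 with 0.01% Tween-20. Incubations ran 30 min at room temperature, with 10 ug/mL donor/acceptor beads.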
# Sfp inh: inhibitors of Bacillus subtilis Sfp phosphopantetheinyl transferase; 3.5% of 310,000 active; Q9F4F7; Potency, µM, inactives show largest response in the series, negative = inhibition, most hits filed as inhibitors; AID 1490; Biochemical Sfp PPTase activity, qHTS;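 also: the enzyme is Sfp with the accession as filed and its product quenches rhodamine fluorescence; 0% = enzyme reaction without inhibitor and -100% = no enzyme wells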
#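 Sfp 15 nM + cpd, 15 min RT; start w/ rhodamine-CoA 5 uM, BHQ-2-YbbR 12.5 uM (final); 50 mM Hepes pH 7.6, 10 mM MgCl2, 0.01% NP-40, 0.01% BSA; read 525/598 nm at 0 and 30 min.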
# JMJD2A Tudor: blocks the human JMJD2A Tudor domain. AlphaScreen JMJD2A-Tudor / H3K4me3 peptide binding. Potency, µM (titrated, usually from 114 µM), for the others: at the highest dose activity change, negative = inhibition, most hits filed as inhibitors. 4.4% of 390,000 active. AID 504339; also: % is scaled to controls: 0 for no effect and ±100 for the full control effect; nearly all actives have a fitted effect of over 50% in size
# * = called active by the depositor; ? = inconclusive; nt = no result given; [ ] = another dose, or the depositor's remark. Calls follow the shape of the dose curve; as a rule, active = well fitted curve in the direction sought with a large enough effect; inconclusive = small, poorly fitted or top-dose-only effect, or another doubt; inactive = no such curve, though single readings can be large; an effect the other way counts as inactive or inconclusive. Potency is read from the fitted curve at half-maximal effect.
SMILES,BAZ2B inh,G9a block,HP1b chromo inh,Sfp inh,JMJD2A Tudor
CN(CCC1CCOCC1)C(=O)CC1C(=O)NCCN1Cc1c(F)cccc1Cl (configuration not stated),-19%,40µM*,29%,14%,-9%
O=C(NCc1ccco1)c1cccc(NC(=O)c2ccco2)c1,-32%,56µM*,-2%,1%,-29%
CC(=O)Nc1ccc(-c2csc(NC(=O)c3ccc(C)o3)n2)cc1,-34%,45µM*,17%,-3%,-13%
COc1ccccc1CNC(=O)CS(=O)(=O)c1ccccc1,-2%,48%,20%,7%,-13%
CN(C)C1(CN=Cc2cc(Cl)cc([N+](=O)[O-])c2O)CCCCC1,45µM*,?,?,12%,40µM*
CCCCCC(=O)N1CC2(CC(c3cccc(NC(=O)[C@@H]4CCC(=O)N4)c3)=NO2)C[C@@H]1C(N)=O (some centres not stated),1%,0%[12.7 µM],13%,9%,-24%
CC(=O)N=c1nc(-c2ccccc2)n(-c2ccccc2)s1,nt,nt,-5%[57 µM],nt,-35%[57.1 µM]
COc1ccc(OC)c(NC(=O)c2cc3sccc3n2C)c1,?,50µM*,-11%,-25%,?
O=C(NCCCc1nc2ccccc2n1CCCCOc1ccccc1)C1CCCCC1,nt,nt,16%[57 µM],nt,-19%[57.1 µM]
CCOC(=O)C(=CNc1cc(Cl)c(-c2ccco2)c(Cl)c1)C(=O)OCC,-36%,nt,-9%,-28%,4%
CN(C)CCSc1nnc2[nH]c3ccccc3c2n1,-4%,1.4µM*,26%,-25%,-9%
CN(C)c1cccc(C(=O)NCc2ccccc2)c1,-17%,-8%,-7%,-1%,-27%
NS(=O)(=O)c1ccc(NC(=O)CSc2cn[nH]n2)cc1,-3%,45µM*,48%,12%,-6%
Cc1ccc(OCCCCN2CCC(C)CC2)cc1,50µM*,-32%,?,-18%,3.2µM*
O=C1CN(c2nc(-c3ccccc3)c3cc(Cl)ccc3n2)c2ccccc2N1,-3%,50µM*,18%,13%,-4%
CCc1ccc2c(c1)c(=O)c(S(=O)(=O)c1ccc(Cl)cc1)cn2CC,56µM*,2%[59 µM],21%,nt,-17%
O=C(NC(=S)Nc1ccc(-c2ccc(CO)o2)cc1)c1cccs1,nt,?,-14%[57 µM],8.9µM*,-10%
CC(=O)N1CCN(C(=O)c2ccc(-c3cccc(C(F)(F)F)c3)o2)CC1,4%,50µM*,33%,nt,-9%
O=C1NN(c2ccccc2)C(=O)/C1=C\c1ccccc1,-21%,40µM*,33%,-25%,-15%
CCC(C)(C)n1nnnc1C(c1ccccc1OC)N1CCN(C(=O)c2ccco2)CC1 (configuration not stated),-3%,?,10%,11%,-27%
CCN(CC)CCCCn1c(-c2ccccc2)nc2c(NCCOC)nc(C)nc21,nt,nt,nt,21%,nt
C(=N\Nc1nc2ccccc2[nH]1)/c1cccc2nccnc12,-35%,-5%,21%,10%,?
Cc1ccc(CN2C(=O)C(O)(c3c(C)[nH]c4ccccc34)c3ccccc32)cc1 (configuration not stated),45µM*,?,?,nt,?
CC1CCN(CCOc2ccc(C(=O)c3ccccc3)cc2)CC1,?,7.1µM*,20%,-21%,?
COc1ccc(CNC(=O)c2ccc(NC(=O)N3CCSc4ncccc43)cc2)cc1OC,-26%,?,40%,nt,7%
SMILES,BAZ2B inh,G9a block,HP1b chromo inh,Sfp inh,JMJD2A Tudor
CCCCc1nc2c(c3c1C[C@H](C)OC3)CN(S(=O)(=O)c1ccc(C)cc1)CC2,nt,nt,nt,-10%,nt
CCCCCC(=O)Nc1cc(S(=O)(=O)N2CCOCC2)ccc1N1CCCC1,-10%,28µM*,22%,16%,1%
COc1ccc(/C=N/NC(=O)c2cc(-c3cccn3C)n[nH]2)cc1OC,50µM*,79µM*,?,5%,-12%[57.1 µM]
CCOC(=O)c1ccc(NS(=O)(=O)c2cc3c(cc2C)n(C)c(=O)c(=O)n3C)cc1,0%,-4%[59 µM],32%,nt,-6%
O=C(CCC1CCCCC1)NCCN1C2=NC[C@H](Cc3ccc(O)cc3)N2C[C@H]1Cc1ccc(O)cc1,-14%,20%[59 µM],22%,?,-35%
O=C(Nc1ncccc1O)c1ccc(OCC2CCCO2)cc1 (configuration not stated),79µM*,-8%,39%,0%,-24%
O=C(O)CC(NS(=O)(=O)c1ccc(Br)s1)c1ccccc1 (configuration not stated),9%[57.1 µM],-24%[59 µM],20%,nt,-8%
Cc1cccn2c(=O)c(/C=C(\C#N)c3nc4ccccc4s3)c(Oc3ccc(Br)cc3)nc12,2%,?,49%,nt,-15%
Cc1ccccc1-c1csc2ncnc(Sc3nnnn3C)c12,nt,nt,nt,nt,-9%
CC(=O)Nc1ccc(NC(=O)/C(=C/c2ccco2)NC(=O)c2ccccc2)cc1,-37%,nt,-11%,18µM*,-26%
COc1ccc(OC2C=CC(c3ccccc3)OC2CO)c(C(C)(C)C)c1 (configuration not stated),nt,nt,nt,14%,nt
O=C(O)c1ccccc1C(=O)Nc1nccs1,14%,0%[0.0925 µM],1%,-7%,-22%
OCCN1CCOCCN(CCO)CCOCC1,-1%,?,0%,11%,22µM*
CCOc1ccccc1CNC(=O)C1CCN(S(=O)(=O)c2ccc3c(ccn3C)c2)CC1,-6%,11%[59 µM],10%[57 µM],nt,-18%
N=C1c2ccccc2CN1NC(=O)COc1ccc(Cl)cc1,-12%,35µM*,24%,0%,-3%
COc1cc2c(cc1OC)C(c1ccccc1)N(C(=O)CCl)CC2 (configuration not stated),7%,-7%[59 µM],29%,2%,-13%
COc1ccc(/C=C2/C(=O)ON=C2C)cc1Br,-17%,?,14%,?,-29%
Cc1ccc(C2CC2C(=O)NNC(=S)Nc2ccc(Cl)cc2)cc1 (configuration not stated),-8%,25µM*,-18%,-5%,-28%
CCN(CC)CCC(c1ccc(N(C)C)cc1)c1c(O)cc(OC)cc1OC (configuration not stated),50µM*,?,?,-7%,40µM*
CCCCn1c(=O)n(CC(=O)Nc2ccc(C)c(Cl)c2)c(=O)c2c1ncn2Cc1ccco1,4%,25µM*,22%,?,-4%
CCCCCCCC1=Cc2ccccc2C(CC(=O)c2ccccc2)N1C(=O)OC (configuration not stated),nt,nt,nt,0%,nt
COc1ccc(/C(O)=C2\C(=O)C(=O)N(CCN(C)C)C2c2cccc(OC)c2OC)cc1 (configuration not stated),-28%,11µM*,12%,18%,-17%
O=C(CCS(=O)(=O)c1ccc(Br)cc1)NCc1cccs1,50µM*,?,50µM*,2%,35µM*
COc1cc(CN2CCC(CO)(CCOc3ccccc3)CC2)cc(OC)c1OC,8%,4%,44%,4%,0%
O=C(CSc1nc(NS(=O)(=O)c2ccccc2)cc(=O)[nH]1)Nc1ccc(F)cc1,?,-10%[59 µM],8%,4%,56µM*
COc1cccc(NC(=S)NCCc2ccccn2)c1,56µM*,28µM*,21%,?,-14%

# Screens: PubChem BioAssay, National Center for Advancing Translational Sciences (NCATS)
